PubChem BioAssay (EPA / NIEHS)
Records with an inconclusive call do not appear. The source made the active and inactive calls. How the source made its calls: active means hit-call score of the fitted dose curve at least 0.9, where 1 is the maximum; inconclusive means response in the unintended direction; inactive means score below 0.9.

Target: Cellular tumor antigen p53 (Homo sapiens) (UniProt P04637)
Assay: TOX21_p53_BLA_p2_ratio: Tox21 HCT-116 p53 Agonism Beta-lactamase Assay, Ratio, Phase 2 (AID 2283592)
Procedure, shortened: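 Cleaved-to-uncleaved substrate ratio (460 vs 530 nm) measured in HCT116 cells with an inducible beta-lactamase reporter linked to p53 activity. Compounds incubated 16 h at 37C before 2 h room-temperature CCF4-AM loading.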

Chain of Cellular tumor antigen p53 (Homo sapiens) (P04637 whole entry, looked up): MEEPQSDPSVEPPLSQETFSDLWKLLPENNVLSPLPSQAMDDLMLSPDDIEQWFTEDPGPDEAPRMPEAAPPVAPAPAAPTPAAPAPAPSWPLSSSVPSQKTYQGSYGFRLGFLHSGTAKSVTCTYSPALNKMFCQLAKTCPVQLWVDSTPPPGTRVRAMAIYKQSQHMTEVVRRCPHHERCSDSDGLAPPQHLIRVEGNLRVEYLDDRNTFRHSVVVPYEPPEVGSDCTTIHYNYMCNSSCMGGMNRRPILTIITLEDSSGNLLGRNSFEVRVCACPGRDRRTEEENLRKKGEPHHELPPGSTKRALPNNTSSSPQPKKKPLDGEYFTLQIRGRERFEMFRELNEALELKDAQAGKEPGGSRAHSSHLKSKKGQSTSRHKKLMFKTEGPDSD

Row | SMILES | outcome | AC50
1 | NC(=O)CN1CC(O)CC1=O (stereo not drawn) | inactive | 
2 | CNC(=O)OCC[N+](C)(C)C | inactive | 
3 | COP(=S)(OC)Oc1ccc(S(N)(=O)=O)cc1 | inactive | 
4 | COC(=O)C1(O)c2ccccc2-c2ccccc21 | inactive | 
5 | CN(C)CCc1ccc(O)cc1 | inactive | 
6 | O=C1OC2(c3cc(Br)c(O)cc3Oc3c2cc(Br)c(O)[c]3[Hg])c2ccccc21 (stereo not drawn) | inactive | 
7 | CCCCCN(C)CCC(O)(P(=O)(O)O)P(=O)(O)O | inactive | 
8 | NC(=O)C(Cl)Cl | inactive | 
9 | C[C@@H](Cc1ccccc1)N(C)C | inactive | 
10 | CN1C(=O)CC(=O)N(c2ccccc2)c2cc(Cl)ccc21 | inactive | 
11 | C[N+]1(CCF)[C@@H]2CC[C@H]1CC(OC(=O)C(O)(c1ccccc1)c1ccccc1)C2 (stereo partly drawn) | inactive | 
12 | OC(Cn1cncn1)(c1ccc(F)cc1)c1ccccc1F (stereo not drawn) | inactive | 
13 | CC(C)(C)NC[C@H](O)c1ccc(O)cc1Cl | inactive | 
14 | C=CCN1C[C@H](C)N([C@H](c2ccc(C(=O)N(CC)CC)cc2)c2cccc(OC)c2)C[C@H]1C | inactive | 
15 | C=CCC1([C@H](C)CCC)C(=O)NC(=O)NC1=O | inactive | 
16 | CCC1C(C)=NN=C(c2ccc(OC)c(OC)c2)c2cc(OC)c(OC)cc21 (stereo not drawn) | inactive | 
17 | N#CCCC#N | inactive | 
18 | COc1ccccc1N1CCNCC1 | inactive | 
19 | CNNC | inactive | 

Row | SMILES | outcome | AC50
20 | Cn1c(CCCC(=O)O)nc2cc(N(CCCl)CCCl)ccc21 |  | 27.1 µM (active)
21 | CN[C@@H](C)Cc1ccccc1 | inactive | 
22 | O=C1CN(O)C(c2ccccc2)=c2cc(Cl)ccc2=N1 | inactive | 
23 | ClCC(Cl)(Cl)Cl | inactive | 
24 | Cc1ncc(CNC(=O)N(CCCl)N=O)c(N)n1 | inactive | 
25 | COC(=O)[C@@H]1[C@H]2CC[C@@H](C[C@H]1OC(=O)c1ccccc1)N2C | inactive | 
26 | CNC(=O)Oc1ccccc1C1OCCO1 | inactive | 
27 | Cl/C=C\Cl | inactive | 
28 | O=S(=O)(Cl)Cl | inactive | 
29 | NNC(=O)c1cccnc1 | inactive | 
30 | COc1cccc([C@@]2(O)CCCC[C@@H]2CN(C)C)c1 | inactive | 
31 | CCCCCCCCCCCCCCCl | inactive | 
32 | CC(Cl)C(C)Cl (stereo not drawn) | inactive | 
33 | FC(Cl)(Cl)Cl | inactive | 
34 | c1cc2c(c(N3CCNCC3)c1)OCCO2 | inactive | 
35 | COc1cc(CC(C)N)cc(OC)c1OC (stereo not drawn) | inactive | 
36 | CCS(=O)(=O)CCSP(=O)(OC)OC | inactive | 
37 | CC(C)=CCOc1c2occc2cc2ccc(=O)oc12 | inactive | 
38 | Cc1ccc(N)cc1C | inactive | 

Test system: not listed separately
Assay: TOX21_p53_BLA_p4_viability: Viability Assessment in the Tox21 HCT-116 p53 Agonism Beta-lactamase Assay, Phase 4 (AID 2283597);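 further: hits lower the luminescence signal meaning cytotoxicity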
Procedure, shortened: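 Viability is taken as cellular ATP: after 16 h compound exposure of HCT116 cells and a 2 h room-temperature CCF4-AM substrate step, CellTiter-Glo reagent is added and luminescence is measured 30 min later.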

Row | SMILES | outcome | AC50
39 | CNC(=O)OCC[N+](C)(C)C | inactive | 
40 | COP(=S)(OC)Oc1ccc(S(N)(=O)=O)cc1 | inactive | 
41 | O=C1OC2(c3cc(Br)c(O)cc3Oc3c2cc(Br)c(O)[c]3[Hg])c2ccccc21 (stereo not drawn) | inactive | 
42 | CCCCCN(C)CCC(O)(P(=O)(O)O)P(=O)(O)O | inactive | 
43 | NC(=O)C(Cl)Cl | inactive | 
44 | C[C@@H](Cc1ccccc1)N(C)C | inactive | 
45 | CN1C(=O)CC(=O)N(c2ccccc2)c2cc(Cl)ccc21 | inactive | 
46 | C[N+]1(CCF)[C@@H]2CC[C@H]1CC(OC(=O)C(O)(c1ccccc1)c1ccccc1)C2 (stereo partly drawn) | inactive | 
47 | OC(Cn1cncn1)(c1ccc(F)cc1)c1ccccc1F (stereo not drawn) | inactive | 
48 | CC(C)(C)NC[C@H](O)c1ccc(O)cc1Cl | inactive | 
49 | C=CCN1C[C@H](C)N([C@H](c2ccc(C(=O)N(CC)CC)cc2)c2cccc(OC)c2)C[C@H]1C | inactive | 
50 | N#CCCC#N | inactive | 
51 | CCOP(=O)(O)OCC (tested in a mixture with another compound) |  | 83 µM (active)
52 | CNNC | inactive | 
53 | Cn1c(CCCC(=O)O)nc2cc(N(CCCl)CCCl)ccc21 | inactive | 
54 | CN[C@@H](C)Cc1ccccc1 | inactive | 
55 | O=C1CN(O)C(c2ccccc2)=c2cc(Cl)ccc2=N1 | inactive | 
56 | COC(=O)[C@@H]1[C@H]2CC[C@@H](C[C@H]1OC(=O)c1ccccc1)N2C | inactive | 
57 | NNC(=O)c1cccnc1 | inactive | 
58 | CCCCCCCCCCCCCCCl | inactive | 
59 | CC(Cl)C(C)Cl (stereo not drawn) | inactive | 
60 | c1cc2c(c(N3CCNCC3)c1)OCCO2 | inactive | 
61 | COc1cc(CC(C)N)cc(OC)c1OC (stereo not drawn) | inactive | 
62 | CC(C)=CCOc1c2occc2cc2ccc(=O)oc12 | inactive | 

Target: Cellular tumor antigen p53 (Homo sapiens) (UniProt P04637)
Assay: TOX21_p53_BLA_p5_ratio: Tox21 HCT-116 p53 Agonism Beta-lactamase Assay, Ratio, Phase 5 (AID 2283599)
Procedure, shortened: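 Beta-lactamase reporter ratio (blue 460 nm over green 530 nm, 405 nm excitation) after 2 h CCF4-AM loading, in HCT-116 cells exposed 16 h at 37 C to compounds pinned at 217-fold dilution. Increases relative to DMSO baseline scored.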

Row | SMILES | outcome | AC50
63 | COP(=S)(OC)Oc1ccc(S(N)(=O)=O)cc1 | inactive | 
64 | COC(=O)C1(O)c2ccccc2-c2ccccc21 | inactive | 
65 | CN(C)CCc1ccc(O)cc1 | inactive | 
66 | O=C1OC2(c3cc(Br)c(O)cc3Oc3c2cc(Br)c(O)[c]3[Hg])c2ccccc21 (stereo not drawn) | inactive | 
67 | CCCCCN(C)CCC(O)(P(=O)(O)O)P(=O)(O)O | inactive | 
68 | NC(=O)C(Cl)Cl | inactive | 
69 | C[C@@H](Cc1ccccc1)N(C)C | inactive | 
70 | CN1C(=O)CC(=O)N(c2ccccc2)c2cc(Cl)ccc21 | inactive | 
71 | OC(Cn1cncn1)(c1ccc(F)cc1)c1ccccc1F (stereo not drawn) | inactive | 
72 | C=CCN1C[C@H](C)N([C@H](c2ccc(C(=O)N(CC)CC)cc2)c2cccc(OC)c2)C[C@H]1C | inactive | 
73 | C=CCC1([C@H](C)CCC)C(=O)NC(=O)NC1=O | inactive | 
74 | CCC1C(C)=NN=C(c2ccc(OC)c(OC)c2)c2cc(OC)c(OC)cc21 (stereo not drawn) | inactive | 
75 | N#CCCC#N | inactive | 
76 | COc1ccccc1N1CCNCC1 | inactive | 
77 | CNNC | inactive | 
78 | Cn1c(CCCC(=O)O)nc2cc(N(CCCl)CCCl)ccc21 |  | 33.1 µM (active)
79 | ClCC(Cl)(Cl)Cl | inactive | 
80 | Cc1ncc(CNC(=O)N(CCCl)N=O)c(N)n1 | inactive | 
81 | COC(=O)[C@@H]1[C@H]2CC[C@@H](C[C@H]1OC(=O)c1ccccc1)N2C | inactive | 
82 | CNC(=O)Oc1ccccc1C1OCCO1 | inactive | 
83 | O=S(=O)(Cl)Cl | inactive | 
84 | CCCCCCCCCCCCCCCl | inactive | 
85 | CC(Cl)C(C)Cl (stereo not drawn) | inactive | 
86 | c1cc2c(c(N3CCNCC3)c1)OCCO2 | inactive | 
87 | COc1cc(CC(C)N)cc(OC)c1OC (stereo not drawn) | inactive | 
88 | Cc1ccc(N)cc1C | inactive | 
